# In the supplement of paper PMC4466140:
# Target: CaNbp2
# Assay: SPOT peptide array binding signal intensity (averaged, normalized) (arbitrary units (background-subtracted, floor 0; scale differs between SH3 domains)); higher = stronger binding of the SH3 domain to the peptide
# Procedure, shortened: (§1)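 Peptides were synthetic 15-mers on cellulose membranes, with every cysteine replaced by serine. They were incubated overnight at 4°C with GST-SH3 domains from four yeast species at 10 μg/ml in TBS-based blocking buffer. Binding signal, the replicate-averaged normalized and background-subtracted spot intensity, is in arbitrary units that differ between domains.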
row,Binder,SPOT peptide array binding signal intensity
1,RMVRRRPLRVQFSAR,1470

# Target: CaRvs167
# Assay: as above
# Procedure, shortened: as §1
row,Binder,SPOT peptide array binding signal intensity
1,RMVRRRPLRVQFSAR,190

# Target: CaRvs167-3
# Assay: as above
# Procedure, shortened: as §1
row,Binder,SPOT peptide array binding signal intensity
1,RMVRRRPLRVQFSAR,216

# Target: CaSho1
# Assay: as above
# Procedure, shortened: as §1
row,Binder,SPOT peptide array binding signal intensity
1,RMVRRRPLRVQFSAR,1620

# Target: CaSla1-D1-D2
# Assay: as above
# Procedure, shortened: as §1
row,Binder,SPOT peptide array binding signal intensity
1,RMVRRRPLRVQFSAR,590

# Target: CaSla1-D3
# Assay: as above
# Procedure, shortened: as §1
row,Binder,SPOT peptide array binding signal intensity
1,RMVRRRPLRVQFSAR,700

# Target: ScAbp1
# Assay: as above
# Procedure, shortened: as §1
row,Binder,SPOT peptide array binding signal intensity
1,RMVRRRPLRVQFSAR,188

# Target: ScBbc1
# Assay: as above
# Procedure, shortened: as §1
row,Binder,SPOT peptide array binding signal intensity
1,RMVRRRPLRVQFSAR,90.2

# Target: ScBem1-D1
# Assay: as above
# Procedure, shortened: as §1
row,Binder,SPOT peptide array binding signal intensity
1,RMVRRRPLRVQFSAR,142

# Target: ScBzz1-D1
# Assay: as above
# Procedure, shortened: as §1
row,Binder,SPOT peptide array binding signal intensity
1,RMVRRRPLRVQFSAR,39.5

# Target: ScBzz1-D2
# Assay: as above
# Procedure, shortened: as §1
row,Binder,SPOT peptide array binding signal intensity
1,RMVRRRPLRVQFSAR,238

# Target: ScCyk3
# Assay: as above
# Procedure, shortened: as §1
row,Binder,SPOT peptide array binding signal intensity
1,RMVRRRPLRVQFSAR,81.5

# Target: ScFus1
# Assay: as above
# Procedure, shortened: as §1
row,Binder,SPOT peptide array binding signal intensity
1,RMVRRRPLRVQFSAR,1530

# Target: ScHof1
# Assay: as above
# Procedure, shortened: as §1
row,Binder,SPOT peptide array binding signal intensity
1,RMVRRRPLRVQFSAR,12

# Target: ScHse1
# Assay: as above
# Procedure, shortened: as §1
row,Binder,SPOT peptide array binding signal intensity
1,RMVRRRPLRVQFSAR,2920

# Target: ScLsb1
# Assay: as above
# Procedure, shortened: as §1
row,Binder,SPOT peptide array binding signal intensity
1,RMVRRRPLRVQFSAR,23.2

# Target: ScLsb2
# Assay: as above
# Procedure, shortened: as §1
row,Binder,SPOT peptide array binding signal intensity
1,RMVRRRPLRVQFSAR,14

# Target: ScLsb3
# Assay: as above
# Procedure, shortened: as §1
row,Binder,SPOT peptide array binding signal intensity
1,RMVRRRPLRVQFSAR,1400

# Target: ScLsb4
# Assay: as above
# Procedure, shortened: as §1
row,Binder,SPOT peptide array binding signal intensity
1,RMVRRRPLRVQFSAR,364

# Target: ScMyo3
# Assay: as above
# Procedure, shortened: as §1
row,Binder,SPOT peptide array binding signal intensity
1,RMVRRRPLRVQFSAR,16

# Target: ScMyo5
# Assay: as above
# Procedure, shortened: as §1
row,Binder,SPOT peptide array binding signal intensity
1,RMVRRRPLRVQFSAR,2

# Target: ScNbp2
# Assay: as above
# Procedure, shortened: as §1
row,Binder,SPOT peptide array binding signal intensity
1,RMVRRRPLRVQFSAR,1660

# Target: ScPex13
# Assay: as above
# Procedure, shortened: as §1
row,Binder,SPOT peptide array binding signal intensity
1,RMVRRRPLRVQFSAR,40

# Target: ScRvs167
# Assay: as above
# Procedure, shortened: as §1
row,Binder,SPOT peptide array binding signal intensity
1,RMVRRRPLRVQFSAR,164

# Target: ScSho1
# Assay: as above
# Procedure, shortened: as §1
row,Binder,SPOT peptide array binding signal intensity
1,RMVRRRPLRVQFSAR,1900

# Target: ScSla1-D1-D2
# Assay: as above
# Procedure, shortened: as §1
row,Binder,SPOT peptide array binding signal intensity
1,RMVRRRPLRVQFSAR,1030

# Target: ScSla1-D3
# Assay: as above
# Procedure, shortened: as §1
row,Binder,SPOT peptide array binding signal intensity
1,RMVRRRPLRVQFSAR,217

# Target: SpAbp1-D1
# Assay: as above
# Procedure, shortened: as §1
row,Binder,SPOT peptide array binding signal intensity
1,RMVRRRPLRVQFSAR,558

# Target: SpBbc1
# Assay: as above
# Procedure, shortened: as §1
row,Binder,SPOT peptide array binding signal intensity
1,RMVRRRPLRVQFSAR,38.8

# Target: SpBzz1-D1
# Assay: as above
# Procedure, shortened: as §1
row,Binder,SPOT peptide array binding signal intensity
1,RMVRRRPLRVQFSAR,224

# Target: SpBzz1-D2
# Assay: as above
# Procedure, shortened: as §1
row,Binder,SPOT peptide array binding signal intensity
1,RMVRRRPLRVQFSAR,30.5

# Target: SpCyk3
# Assay: as above
# Procedure, shortened: as §1
row,Binder,SPOT peptide array binding signal intensity
1,RMVRRRPLRVQFSAR,7

# Target: SpHof1
# Assay: as above
# Procedure, shortened: as §1
row,Binder,SPOT peptide array binding signal intensity
1,RMVRRRPLRVQFSAR,556

# Target: SpHof1-2
# Assay: as above
# Procedure, shortened: as §1
row,Binder,SPOT peptide array binding signal intensity
1,RMVRRRPLRVQFSAR,29.5

# Target: SpHof1-3
# Assay: as above
# Procedure, shortened: as §1
row,Binder,SPOT peptide array binding signal intensity
1,RMVRRRPLRVQFSAR,862

# Target: SpHse1
# Assay: as above
# Procedure, shortened: as §1
row,Binder,SPOT peptide array binding signal intensity
1,RMVRRRPLRVQFSAR,874

# Target: SpLsb1
# Assay: as above
# Procedure, shortened: as §1
row,Binder,SPOT peptide array binding signal intensity
1,RMVRRRPLRVQFSAR,21

# Target: SpLsb4
# Assay: as above
# Procedure, shortened: as §1
row,Binder,SPOT peptide array binding signal intensity
1,RMVRRRPLRVQFSAR,1330

# Target: SpMyo1
# Assay: as above
# Procedure, shortened: as §1
row,Binder,SPOT peptide array binding signal intensity
1,RMVRRRPLRVQFSAR,46.2

# Target: SpNbp2
# Assay: as above
# Procedure, shortened: as §1
row,Binder,SPOT peptide array binding signal intensity
1,RMVRRRPLRVQFSAR,1850

# Target: SpPex13
# Assay: as above
# Procedure, shortened: as §1
row,Binder,SPOT peptide array binding signal intensity
1,RMVRRRPLRVQFSAR,320

# Target: SpRvs167
# Assay: as above
# Procedure, shortened: as §1
row,Binder,SPOT peptide array binding signal intensity
1,RMVRRRPLRVQFSAR,66.2

# Target: SpSla1-D1-D2
# Assay: as above
# Procedure, shortened: as §1
row,Binder,SPOT peptide array binding signal intensity
1,RMVRRRPLRVQFSAR,15

# Target: SpSla1-D3
# Assay: as above
# Procedure, shortened: as §1
row,Binder,SPOT peptide array binding signal intensity
1,RMVRRRPLRVQFSAR,81
